# Only some compounds are listed: those with a hit (about 5% of all), similar ones and a draw of the others.
# PREPL inhibitor: human PREPL enzyme inhibition; hit rate 0.68% among 320,000; recombinant PREPL, fluorescence polarization activity-based probe; Q4J6C6; inhibition, % at 5.96 µM; in the data active = inhibition above about 43%;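 also: 0% = enzyme with DMSO and 100% = wells lacking enzyme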
# Target sequence (Q4J6C6 whole entry, looked up): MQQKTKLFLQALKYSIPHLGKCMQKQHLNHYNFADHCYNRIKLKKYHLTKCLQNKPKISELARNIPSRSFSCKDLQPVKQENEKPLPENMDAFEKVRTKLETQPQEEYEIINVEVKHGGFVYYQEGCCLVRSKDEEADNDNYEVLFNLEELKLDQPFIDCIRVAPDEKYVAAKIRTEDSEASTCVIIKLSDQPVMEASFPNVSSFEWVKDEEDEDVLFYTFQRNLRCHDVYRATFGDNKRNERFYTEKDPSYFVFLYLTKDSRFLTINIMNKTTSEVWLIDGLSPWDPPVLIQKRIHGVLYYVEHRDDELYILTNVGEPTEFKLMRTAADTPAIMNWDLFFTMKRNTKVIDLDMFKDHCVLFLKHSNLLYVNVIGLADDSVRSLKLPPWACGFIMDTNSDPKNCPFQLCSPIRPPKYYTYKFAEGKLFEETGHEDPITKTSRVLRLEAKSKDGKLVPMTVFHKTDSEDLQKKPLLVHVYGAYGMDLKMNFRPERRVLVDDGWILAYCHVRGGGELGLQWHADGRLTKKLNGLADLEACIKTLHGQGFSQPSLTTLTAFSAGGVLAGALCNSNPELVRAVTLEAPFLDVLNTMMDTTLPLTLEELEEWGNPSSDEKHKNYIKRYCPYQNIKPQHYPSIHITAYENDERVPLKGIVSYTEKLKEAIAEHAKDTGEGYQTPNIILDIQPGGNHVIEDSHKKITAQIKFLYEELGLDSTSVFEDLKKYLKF
# CHT block: inhibits the human high affinity choline transporter; Q9GZV3; CHT-expressing cells, membrane potential dye, choline response; stronger effect = lower value; hit rate 0.86% among 310,000; B-score at 10 µM; AID 488975;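 active = B-score over 3 SD under the library average, and starting fluorescence ratio not unusually high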;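 also: choline stimulus applied at its EC90 after an EC20 pre-addition; B-score computed on integrated fluorescence ratio after choline addition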
# AI-2 QS modul: modulators of Vibrio harveyi AI-2 quorum sensing system | Vibrio harveyi JMH597 AI-2 luminescence/OD600 ratio, 9 h; stronger effect = lower value; strain lacks LuxN and CqsS sensors; 0 = neutral-control median | activity change, % at 7.5 µM | hit rate 0.4% among 300,000 | AID 2094; in the data active = activity change below about -75%, passing the limit was not always enough;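 also: luminescence divided by OD600 gain over 9 h not by final OD600 alone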
# CHT allo act: human CHT allosteric activation | Q9GZV3 | CHT-expressing cells, membrane potential dye, choline EC20; stronger effect = higher value; LV-AA mutant CHT in HEK293 cells | B-score at 10 µM | hit rate 0.49% among 310,000;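 active = initial fluorescence not abnormally high and integrated response B-score, plate-corrected, over 3 SD above library mean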
# ALR inh: blocks human ALR sulfhydryl oxidase activity. P55789. inhibition, % (no concentration beside the values). AID 485317. purified ALR, DTT oxidation, H2O2 HRP-luminol luminescence. hit rate 3.8% among 290,000;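 active = mean replicate inhibition above about 79%, with every replicate also reaching it, limit read from the data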
# CHT inh conf: confirmation of human choline transporter CHT inhibitors. shares compounds with CHT block. CHT-expressing cells, choline membrane potential dye; LV-to-AA substituted CHT, HEK293 cells. CHT activity remaining % of control (stronger effect = lower value), % at 10 µM. hit rate 70% among 2,400;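 active = choline transporter activity left, mean of duplicates at 10 µM, below buffer-only control mean minus 3 SD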;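 also: depolarization triggered by choline at its EC90 following an EC20 pre-addition; 0% = hemicholinium-3 full block and 100% = buffer-only control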
# HEK293 MPD ctr: counter-screen for CHT inhibitors: effect in parental HEK293 cells; shares compounds with CHT block; membrane potential dye, choline response; active = decrease or increase beyond buffer ±3SD; membrane potential ratio readout (active if shifted either direction beyond buffer ±3SD; no single direction) at 10 µM; hit rate 4% among 2,400;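 also: parental cells lack the transporter so any hit is non-specific; ratio is peak minus trough fluorescence over baseline after EC90 choline challenge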
# * = called active by the depositor; i = inactive; ? = inconclusive; . = not tested or not shown.
SMILES,PREPL inhibitor,CHT block,AI-2 QS modul,CHT allo act,ALR inh,CHT inh conf,HEK293 MPD ctr
CCOC(=O)C1(Cc2ccc(OC)cc2)CCN(C(=O)c2cncs2)CC1,-2.5,-7.06*,0.0,i,-16.1,i,i
COCCNC(=S)Nc1ccccn1,-5.8,i,30.6,i,0.2,.,.
CCC(=NC(C)c1ccccc1)c1c(O)n(C)c(=O)n(C)c1=O (stereo unspecified),13.8,-7.55*,25.1,i,1.1,51.2%*,i
CC1CCCCC1NC(=O)Cn1nc(-c2ccccc2)ccc1=O (stereo unspecified),-3.8,-5.37*,14.3,i,3.3,64.2%*,i
Cc1ccc(CN(C(=O)c2ccco2)C2CCS(=O)(=O)C2)cc1 (stereo unspecified),-5.2,i,-1.5,i,-11.9,.,.
COc1ccc(N2CCN(CC(=O)Nc3c(C)cc(C)cc3C)CC2)cc1,0.9,-6.08*,29.5,i,75.0,52.8%*,i
CCOC(=O)C(C)Sc1nnc(NC(=O)c2cccc([N+](=O)[O-])c2C)s1 (stereo unspecified),-1.2,-5.16*,0.6,i,-4.6,51.6%*,i
Cc1nccn1C[C@@H]1CCc2c(c3ccccc3n2C)C1=O,1.9,-5.75*,20.2,i,-7.8,11.6%*,i
C=CCc1ccc(OCC(O)CN2CCC(Cc3ccccc3)CC2)c(OC)c1 (stereo unspecified),6.3,-7.24*,13.1,i,-33.7,31.1%*,i
CCOC(=O)c1ccc2c(c1)[nH]c(=S)n2CC,-8.7,-5.08*,20.5,i,83.1*,56.0%*,i
CCCc1cc(=O)n(-c2nc3ccccc3s2)[nH]1,11.0,i,20.2,i,0.4,.,.
COc1ccc(C(=O)N(C)CCCC2CCCC2)cc1OC1CCN(C(C)C)CC1,9.4,-6.96*,1.8,i,2.3,23.2%*,i
O=[N+]([O-])c1ccc(O)c(/C=N/n2cnc3ccccc32)c1,6.4,-5.01*,9.9,i,-2.6,i,i
COC(=O)c1ccc(NC(=O)c2cccc(NC(=O)c3ccccc3)c2)cc1,-0.9,i,16.1,i,-4.0,.,.
COc1cc(NC(=O)c2ccc(Br)o2)c(C(=O)O)cc1OC,1.6,i,20.1,i,3.3,.,.
O=[N+]([O-])c1cc([N+](=O)[O-])c2c(=Nc3ccccc3)n(-c3ccccc3)n(O)c2c1,30.3,-6.22*,37.3,i,-50.8,60.8%*,i
Cc1c(C)n2c(SCC(=O)Nc3cccc4ccccc34)nnc2[nH]c1=O,2.6,i,33.0,i,.,.,.
CC1(C)c2cc(Cl)ccc2-n2c1cc(O)c(-c1ccccc1)c2=O,9.4,-6.04*,15.1,i,?,44.3%*,i
Cc1cccc(N=Cc2cc(Br)cc(Cl)c2O)c1,2.0,-7.83*,11.8,i,16.4,57.0%*,i
O=C(c1cc(S(=O)(=O)N2CCN(c3ccccc3)CC2)ccc1Cl)N1CCCCCCC1,-32.2,i,20.6,i,-1.7,.,.
O=C(Nc1ccc(S(=O)(=O)Nc2ccccn2)cc1)c1ccc(Cl)cc1Cl,-10.8,-12.2*,5.7,i,1.9,-0.5%*,i
COc1ccc(-n2c(SCC(N)=O)nc3sc4c(c3c2=O)CCN(C)C4)cc1,35.4,i,20.6,i,-5.6,.,.
CC(=O)NCC(=O)N(Cc1ccco1)C1(C(=O)NC2CCCCC2)CCCCC1,15.1,-5.57*,0.3,i,-0.2,i,i
COc1ccc(C2=NN(c3ccc(C(=O)O)cc3)C(c3ccc(OC)c(OC)c3)C2)cc1 (stereo unspecified),5.7,-5.29*,31.6,i,.,62.5%*,i
O=C(NCCOc1ccccc1F)C1CCC(=O)N(CCc2cccc(F)c2)C1 (stereo unspecified),5.5,i,-5.3,i,-0.6,.,.
SMILES,PREPL inhibitor,CHT block,AI-2 QS modul,CHT allo act,ALR inh,CHT inh conf,HEK293 MPD ctr
Cc1ccc(-c2nnn(CC(=O)N(CCN3CCOCC3)C(C(=O)NC(C)(C)C)c3ccco3)n2)cc1 (stereo unspecified),6.9,-6.21*,16.7,i,-2.8,23.8%*,-10.3*
Cc1ccc(CSc2nnc(C)c(=O)[nH]2)cc1,-4.5,-7.87*,44.3,i,-14.8,i,i
COc1ccccc1N1CCN(CC(O)COCCOc2ccc(Br)cc2)CC1 (stereo unspecified),14.5,i,6.6,i,.,.,.
O=S(=O)(Nc1nc2ccccc2s1)c1ccc(Br)s1,6.3,-7.12*,68.5,i,2.0,69.4%*,i
NC(=O)C1Cc2ccccc2CN1C(=O)c1nn(Cc2ccccc2)c(=O)c2ccccc12 (stereo unspecified),-2.4,.,.,.,2.4,.,.
CC1CCCCN1C(=S)NC(=O)c1cc(Br)ccc1Cl (stereo unspecified),-2.5,.,.,.,7.8,.,.
COc1ccc(C(CNC(=O)c2cccc(S(=O)(=O)Nc3ccc(C)cc3)c2)N2CCCCC2)cc1 (stereo unspecified),-23.7,-13.6*,17.0,i,-2.3,11.6%*,i
O=C(CCC1N=C2c3ccccc3N=C(SCc3cccc(Cl)c3)N2C1=O)NCc1ccco1 (stereo unspecified),28.3,i,6.9,i,1.2,.,.
Cc1ccc(-c2nc(=S)c3c(n2CC2CCCO2)CC(C)(C)OC3)cc1 (stereo unspecified),8.2,i,20.1,i,.,.,.
Cc1ccc(S(=O)(=O)NCCC(=O)NC(C)CCc2ccccc2)cc1 (stereo unspecified),-3.0,-5.05*,5.8,i,.,49.6%*,i
O=C(NCc1ccccc1)c1sc(=S)n2c1[nH]c(=O)c1ccccc12,17.9,-6.69*,27.7,i,98.4*,63.4%*,i
CC(=O)c1ccc(NC(=O)COC(=O)CC2CC3CCC2C3)cc1 (stereo unspecified),9.1,.,.,.,1.1,.,.
CCC(C)NC(=O)Cn1cc(S(=O)(=O)N2CCN(c3ccccc3F)CC2)c2ccccc2c1=O (stereo unspecified),-2.1,i,12.7,i,-1.9,.,.
CC1CCCCC1NC(=O)CCn1ccc2cc(S(=O)(=O)N3CCCC3)ccc21 (stereo unspecified),1.7,-6.15*,22.1,i,-6.3,40.8%*,i
CC(C)c1cc(O)c(-c2ccccc2)c(=O)n1-c1ccc(Cl)cc1,-5.3,-5.01*,7.9,i,-2.4,i,i
Cc1ccccc1-n1nc2c(c1NC(=O)C(C)(C)C)CS(=O)(=O)C2,10.9,i,15.2,i,1.5,.,.
Cc1ccc(NC(=O)c2ccc([N+](=O)[O-])cc2Cl)nc1,-1.7,i,-1.5,i,-21.6,.,.
CCOc1ccc(CNC(=S)N/N=C/c2cccnc2)cc1,-4.0,i,15.2,i,2.0,.,.
